# Results: the supplement of paper PMC9262897, “Low-cost anti-mycobacterial drug discovery using engineered E. coli” (Nature Communications, 2022)
# Counter-ions that a name gives are not always drawn. ± gives the standard deviation of the averaged measurements.
# Test system: E. coli TESEC Alr+ wild-type control
# Assay: growth (OD600 after 10 h); higher = more growth (less inhibition)
# Conditions: compound 0.1 mM; raw OD600 reference: median of DMSO wells 0.49, cell-free background 0.052
# Protocol: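 TESEC Mtb Alr E. coli (ΔaraC ΔtolC ΔentC Δalr ΔdadX, arabinose-inducible Mtb Alr) or the Alr+ wild-type control strain, grown in defined M9-fructose medium without D-alanine in 96-well plates with Prestwick library compounds at 0.1 mM and 1% DMSO. Low Alr induction is 0.1 µM arabinose and high induction is 10 mM arabinose.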
row,SMILES,growth
1,CC(CCc1ccccc1)NC(C)C(O)c1ccc(O)cc1 (stereo not given) [Nylidrin],0.491 ± 0.052
2,CC(=O)O[C@H]1CC[C@@]2(C)C(=CC[C@@H]3[C@@H]2CC[C@]2(C)C(=O)CC[C@@H]32)C1 [Dehydroisoandosterone 3-acetate],0.253 ± 0.0042
3,NCCc1c[nH]c2ccc(O)cc12 [Serotonin hydrochloride],0.475 ± 0.0089
4,NC(=O)OCCCc1ccccc1 [Phenprobamate],0.562 ± 0.087
5,C[C@]12C/C(=C/O)C(=O)C[C@@H]1CC[C@@H]1[C@@H]2CC[C@@]2(C)[C@H]1CC[C@]2(C)O [Oxymetholone],0.462 ± 0.01
6,C[C@]12CC[C@H](O)C[C@@H]1CC[C@@H]1[C@@H]2CC[C@]2(C)C(=O)CC[C@@H]12 [Epiandrosterone],0.252 ± 0.013
7,CC(C)c1c(CN(C)C(C)Cc2ccccc2)n(C)n(-c2ccccc2)c1=O (stereo not given) [Famprofazone],0.443 ± 0.019
8,C[C@]12N[C@H](Cc3ccccc31)c1ccccc12 [Dizocilpine maleate],0.54 ± 0.094
9,"NCC(O)c1ccc(O)cc1 (racemic) [(+,-)-Octopamine hydrochloride]",0.584 ± 0.08
10,C=C1C[C@@H]2[C@H](CC[C@]3(C)C(=O)CC[C@@H]23)[C@@]2(C)C=CC(=O)C=C12 [Exemestane],0.322 ± 0.0079
11,C[C@]12C[C@H]3S[C@H]3C[C@@H]1CC[C@@H]1[C@@H]2CC[C@]2(C)[C@@H](O)CC[C@@H]12 [Epitiostanol],0.534 ± 0.0058
12,O=c1[nH]oc2c1CCNC2 [THIP Hydrochloride],0.539 ± 0.087
13,CC(N)C(O)c1ccccc1 (stereo not given) [Phenylpropanolamine hydrochloride],0.527 ± 0.077
14,C[C@@H]1CN([C@H]2CC[C@](C#N)(c3ccc(F)cc3)CC2)CC[C@]1(C(=O)O)c1ccccc1 [Levocabastine hydrochloride],0.49 ± 0.026
15,CC[C@@H](CO)NC(=O)[C@@H]1C=C2c3cccc4[nH]cc(c34)C[C@H]2N(C)C1 [Methylergometrine maleate],0.523 ± 0.018
16,CCN(C(C)=O)c1cccc(-c2ccnc3c(C#N)cnn23)c1 [Zaleplon],0.504 ± 0.065
17,O=[N+]([O-])O[C@H]1CO[C@H]2[C@@H]1OC[C@H]2O[N+](=O)[O-] [Isosorbide dinitrate],0.474 ± 0.092
18,CCCC[N+]1(C)[C@@H]2CC(OC(=O)[C@H](CO)c3ccccc3)C[C@H]1[C@@H]1O[C@@H]12 (stereo not given in full) [Butylscopolammonium (n-) bromide],0.531 ± 0.1
19,NCCCNCCSP(=O)(O)O [Amifostine],0.627 ± 0.013
20,C[N+]1(C)CCOC(O)(c2ccc(-c3ccc(C4(O)C[N+](C)(C)CCO4)cc3)cc2)C1 (stereo not given) [Hemicholinium bromide],0.559 ± 0.071

row,SMILES,growth
1,OC(c1ccccc1)(c1ccccc1)C1CCNCC1 [Azacyclonol],0.523 ± 0.032
2,CN(C)C(=O)Oc1cc(OC(=O)N(C)C)cc(C(O)CNC(C)(C)C)c1 (stereo not given) [Bambuterol hydrochloride],0.618 ± 0.051
3,CCC(=O)O[C@@](Cc1ccccc1)(c1ccccc1)[C@@H](C)CN(C)C [Levopropoxyphene napsylate],0.566 ± 0.042
4,CC(C)C[C@H]1C(=O)N2CCC[C@H]2[C@]2(O)O[C@](NC(=O)[C@@H]3C=C4c5cccc6[nH]c(Br)c(c56)C[C@H]4N(C)C3)(C(C)C)C(=O)N12 [Bromocryptine mesylate],0.511 ± 0.046
5,C[N+](C)(C)CCCCCCCCCC[N+](C)(C)C [Decamethonium bromide],0.417 ± 0.017
6,C[C@]12CC[C@H](O)C[C@H]1CC[C@@H]1[C@@H]2CC[C@]2(C)[C@@H](C3=CC(=O)OC3)CC[C@]12O [Digitoxigenin],0.439 ± 0.016
7,CC(C)(N)Cc1ccccc1 [Phentermine hydrochloride],0.603 ± 0.13
8,NC(=O)CN1CCCC1=O [Piracetam],0.491 ± 0.12
9,C[C@]12CCC(=O)C=C1CC[C@@H]1[C@@H]2C(=O)C[C@]2(C)C(=O)CC[C@@H]12 [Adrenosterone],0.533 ± 0.083
10,CC1C=CC=CCCC=CC=CC=CC=CC(OC2OC(C)C(O)C(N)C2O)CC2OC(O)(CC(O)C(O)CCC(O)CC(O)CC(O)CC(=O)OC(C)C(C)C1O)CC(O)C2C(=O)O (stereo not given) [Nystatine],0.471 ± 0.021
11,CCCCCC[C@H]1C(=O)O[C@H](C)[C@H](NC(=O)c2cccc(NC=O)c2O)C(=O)O[C@@H](C)[C@@H]1OC(=O)CC(C)C [Antimycin A],0.428 ± 0.022
12,C#C[C@]1(O)CC[C@H]2[C@@H]3CCC4=CC(=O)CC[C@]4(C)[C@H]3CC[C@@]21C [Ethisterone],0.48 ± 0.055
13,COc1ccc(CCN)cc1OC [Homoveratrylamine],0.563 ± 0.069
14,CCC1(CC)C(=O)C=CNC1=O [Pyrithyldione],0.458 ± 0.024
15,c1ccc2c(c1)Nc1ccccc1S2 [Phenothiazine],0.457 ± 0.0082
16,CCOC(=O)c1cncn1[C@H](C)c1ccccc1 [Etomidate],0.397 ± 0.013
17,"CC(=O)OCC1=C(C(=O)O)N2C(=O)[C@@H](N)[C@H]2SC1 [Cephalosporanic acid, 7-amino]",0.649 ± 0.029
18,CC(Cc1ccccc1)NCCC(c1ccccc1)c1ccccc1 (stereo not given) [Prenylamine lactate],0.0478 ± 0.00061
19,Fc1ccc(C(OCCN2CCN(CCCc3ccccc3)CC2)c2ccc(F)cc2)cc1,0.04777 ± 0.00025
20,C[C@@H]1C[C@@H]([C@H](O)CC2CC(=O)NC(=O)C2)C(=O)[C@@H](C)C1 [Cycloheximide],0.529 ± 0.06
